Screening data from PubChem.
Only some compounds are listed: those with a hit (about 2.4% of all), similar ones and a draw of the others.
CHRM1 agonist = human M1 muscarinic receptor agonists, primary screen, Fluo-8 calcium fluorescence, CHO-K1 cells, HTS. AID 588814, 2011. activation, % at 3 µM. 0.33% of 360,000 active. CHO-K1 hM1, agonist mode; 0% DMSO, 100% acetylcholine EC100;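 active = activation above the run's mean compound activation plus 3 SD, cut at about 16% in these data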;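 note: peak over basal fluorescence ratio within a 140 s kinetic read after compound addition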
Target sequence (P11229 whole entry, looked up): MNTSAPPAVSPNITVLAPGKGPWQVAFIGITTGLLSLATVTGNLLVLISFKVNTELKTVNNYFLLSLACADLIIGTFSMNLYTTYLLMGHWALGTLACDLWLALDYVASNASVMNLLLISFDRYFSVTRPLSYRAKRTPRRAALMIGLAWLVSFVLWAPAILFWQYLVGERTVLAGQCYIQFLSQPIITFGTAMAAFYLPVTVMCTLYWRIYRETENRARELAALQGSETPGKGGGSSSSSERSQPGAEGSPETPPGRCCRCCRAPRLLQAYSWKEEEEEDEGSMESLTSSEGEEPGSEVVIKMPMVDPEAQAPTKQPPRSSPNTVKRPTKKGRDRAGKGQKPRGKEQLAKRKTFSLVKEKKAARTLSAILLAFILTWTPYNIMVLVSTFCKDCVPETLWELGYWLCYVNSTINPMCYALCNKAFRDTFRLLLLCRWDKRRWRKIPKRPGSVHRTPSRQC
M1 PAM = human M1 muscarinic receptor positive allosteric modulators, primary screen, CHO-K1 cells, Fluo-8 calcium fluorescence, 1536-well | CHO-K1 hM1, ACh EC20; 0% = ACh EC20, 100% = maximal ACh | activation, % at 3 µM | 0.088% of 360,000 active | AID 588819, 2011; in the data active = activation above about 19%, passing the limit was not always enough
CHO-K1 Ca ag = counter-screen for M1 agonists: effect in parental CHO-K1 cells. Fluo-8 calcium fluorescence; scaled to maximal ATP response, vehicle zero. activation, % at 3 µM. 0.48% of 360,000 active; in the data active = activation above about 15%;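 note: untransfected CHO-K1 host cells lacking M1 receptor as counterscreen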
M1 PAM parental = nonselective calcium activators in parental CHO-K1 cells, primary screen, counter-screen for M1 PAM project, cell-based, Fluo-8 calcium fluorescence, full deck, 1536-well; ATP EC20; 0% at ATP EC20, 100% at ATP max; activation, % at 3 µM; 0.02% of 360,000 active; AID 602247, 2012;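 active = activation above the run cutoff, the mean activation of all test compounds plus 3 SD, cut at about 40% in these data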;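 note: peak over basal fluorescence ratio in a 140 s read after ATP addition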
CHRM1 antagonist = human M1 muscarinic receptor antagonists, primary screen, CHO-K1 cells, Fluo-8 calcium fluorescence, 1536-well. 1.3% of 360,000 active. Muscarinic acetylcholine receptor M1 (Homo sapiens), P11229. CHO-K1 hM1, ACh EC80 antagonist. inhibition, % at 3 µM;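 active = percent inhibition above its own plate's cutoff, namely the mean of that plate's compound wells plus 3 SD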;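 note: peak over basal fluorescence ratio during 140 s after agonist addition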
CHO-K1 Ca antag = nonselective inhibitor or artifact in parental CHO-K1 cells | ATP-induced calcium, Fluo-8 fluorescence | inhibition, % at 3 µM | 0.6% of 360,000 active | AID 602250;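 active = inhibition above a per-plate cutoff, the plate's mean sample inhibition plus 3 SD, cut at about 24% in these data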
A number is an active result; ! = not active in a repeat.

Results for CN(C)c1ccc(C=NNc2nc3c([nH]2)c(=O)n(C)c(=O)n3C)cc1 ?
CHRM1 agonist: inactive; M1 PAM: inactive; CHO-K1 Ca ag: inactive; M1 PAM parental: inactive; CHRM1 antagonist: 24; CHO-K1 Ca antag: inactive

How did COc1ccccc1/C=N/NC(=O)c1ccc2c(c1)OCO2 do in these assays?
CHRM1 agonist: inactive; M1 PAM: inactive; CHO-K1 Ca ag: inactive; M1 PAM parental: inactive; CHRM1 antagonist: inactive; CHO-K1 Ca antag: inactive

Results for CCOC(=O)c1c(NC(=O)C(C)N2CCN(C(=O)c3ccco3)CC2)sc2c1CCCC2 (stereo unspecified) ?
CHRM1 agonist: 20; M1 PAM: inactive; CHO-K1 Ca ag: inactive; M1 PAM parental: inactive; CHRM1 antagonist: 37; CHO-K1 Ca antag: inactive

Results for Cc1ccc(Oc2ccc(NC(=O)c3ccco3)cc2)cc1 ?
CHRM1 agonist: inactive; M1 PAM: inactive; CHO-K1 Ca ag: inactive; M1 PAM parental: inactive; CHRM1 antagonist: inactive; CHO-K1 Ca antag: 26.9

What do the screens show for `CC(C)OCCCNC(=O)C1CCC(CNS(=O)(=O)c2cccc3nsnc23)CC1` (stereo unspecified)?
CHRM1 agonist: inactive; M1 PAM: inactive; CHO-K1 Ca ag: inactive; M1 PAM parental: inactive; CHRM1 antagonist: inactive; CHO-K1 Ca antag: inactive

How did CC(=O)c1ccc(Nc2nc(-c3ccccc3)nc3ccccc23)cc1 do in these assays?
CHRM1 agonist: inactive; M1 PAM: inactive; CHO-K1 Ca ag: inactive; M1 PAM parental: inactive; CHRM1 antagonist: inactive; CHO-K1 Ca antag: inactive

What do the screens show for `CCN(c1ccc(NC(=O)COC(=O)C2CCN(c3ccc(C(F)(F)F)cn3)CC2)cc1)C(C)C`?
CHRM1 agonist: inactive; M1 PAM: inactive; CHO-K1 Ca ag: inactive; M1 PAM parental: inactive; CHRM1 antagonist: 34.6; CHO-K1 Ca antag: inactive

What do the screens show for `CCOC(=O)C1CCCN(CCC(=O)Nc2cccc(C)c2)C1` (stereo unspecified)?
CHRM1 agonist: 43; M1 PAM: inactive; CHO-K1 Ca ag: inactive; M1 PAM parental: inactive; CHRM1 antagonist: inactive; CHO-K1 Ca antag: inactive

What do the screens show for `O=C(O)c1nn(CC(=O)N2CCCCCC2)c(=O)c2ccccc12`?
CHRM1 agonist: inactive; M1 PAM: inactive; CHO-K1 Ca ag: 16; M1 PAM parental: inactive; CHRM1 antagonist: inactive; CHO-K1 Ca antag: inactive

Results for CCCN1CCN(C(=O)c2ccc(-c3ccc([N+](=O)[O-])cc3)o2)CC1 ?
CHRM1 agonist: inactive; M1 PAM: inactive; CHO-K1 Ca ag: inactive; M1 PAM parental: inactive; CHRM1 antagonist: inactive; CHO-K1 Ca antag: inactive

How did COc1ccc(NC(=S)NC(=O)Cc2ccccc2)c(OC)c1 do in these assays?
CHRM1 agonist: inactive; M1 PAM: inactive; CHO-K1 Ca ag: inactive; M1 PAM parental: inactive; CHRM1 antagonist: inactive; CHO-K1 Ca antag: inactive

Results for Cc1cc(C)nc(/N=C2/NC(=O)CS2)n1 ?
CHRM1 agonist: inactive; M1 PAM: inactive; CHO-K1 Ca ag: inactive; M1 PAM parental: inactive; CHRM1 antagonist: inactive; CHO-K1 Ca antag: inactive

How did COc1ccc(NC(=O)c2cccc(N3C(=O)C4C5CCC(C5)C4C3=O)c2)cc1 (stereo unspecified) do in these assays?
CHRM1 agonist: inactive; M1 PAM: inactive; CHO-K1 Ca ag: inactive; M1 PAM parental: inactive; CHRM1 antagonist: inactive; CHO-K1 Ca antag: inactive

What do the screens show for `CC(C)CC1C(=O)N(Cc2cn(CC3CCCCC3)nn2)CCS(=O)(=O)N1Cc1ccc(-c2ccncc2)cc1` (stereo unspecified)?
CHRM1 agonist: 19.4; M1 PAM: inactive; CHO-K1 Ca ag: inactive; M1 PAM parental: inactive; CHRM1 antagonist: inactive; CHO-K1 Ca antag: inactive

How did COc1cc2c(cc1OC)CN(C(=O)Nc1ccccc1Cl)CC2 do in these assays?
CHRM1 agonist: inactive; M1 PAM: inactive; CHO-K1 Ca ag: inactive; M1 PAM parental: inactive; CHRM1 antagonist: inactive; CHO-K1 Ca antag: inactive

Results for COC(=O)c1ccc(C2C(C(C)=O)=C(C)Nc3ncnn32)cc1 (stereo unspecified) ?
CHRM1 agonist: inactive; M1 PAM: inactive; CHO-K1 Ca ag: inactive; M1 PAM parental: inactive; CHRM1 antagonist: 102.0; CHO-K1 Ca antag: inactive

How did CCCn1cnc2c(SCc3ccccc3)nc(N)nc21 do in these assays?
CHRM1 agonist: inactive; M1 PAM: inactive; CHO-K1 Ca ag: inactive; M1 PAM parental: inactive; CHRM1 antagonist: inactive; CHO-K1 Ca antag: inactive

Results for CCN(CC)CCCN(C)C(=O)Cn1nc(Cc2ccncc2)c2ccccc2c1=O ?
CHRM1 agonist: inactive; M1 PAM: inactive; CHO-K1 Ca ag: inactive; M1 PAM parental: inactive; CHRM1 antagonist: inactive; CHO-K1 Ca antag: inactive

What do the screens show for `Fc1ccc(OCCCCCn2ccnc2)cc1`?
CHRM1 agonist: 36; M1 PAM: inactive; CHO-K1 Ca ag: inactive; M1 PAM parental: inactive; CHRM1 antagonist: inactive; CHO-K1 Ca antag: inactive

What do the screens show for `CN(c1ccccc1)S(=O)(=O)c1ccc(NC(=O)c2ccc(F)cc2)cc1`?
CHRM1 agonist: inactive; M1 PAM: inactive; CHO-K1 Ca ag: 19; M1 PAM parental: inactive; CHRM1 antagonist: inactive; CHO-K1 Ca antag: inactive

What do the screens show for `CC1CCCN(c2ccc(C(=O)OCC(=O)N3c4ccccc4Sc4ccccc43)cc2[N+](=O)[O-])C1` (stereo unspecified)?
CHRM1 agonist: inactive; M1 PAM: inactive; CHO-K1 Ca ag: inactive; M1 PAM parental: inactive; CHRM1 antagonist: 34.6; CHO-K1 Ca antag: inactive

What do the screens show for `O=C(CCc1ccc(O)cc1)NNC(=S)NCCc1ccccc1`?
CHRM1 agonist: inactive; M1 PAM: inactive; CHO-K1 Ca ag: inactive; M1 PAM parental: inactive; CHRM1 antagonist: inactive; CHO-K1 Ca antag: inactive

How did CC(C)Cn1c(=O)c(-[n+]2ccccc2)c([O-])c2ccccc21 do in these assays?
CHRM1 agonist: inactive; M1 PAM: inactive; CHO-K1 Ca ag: inactive; M1 PAM parental: inactive; CHRM1 antagonist: inactive; CHO-K1 Ca antag: inactive

Results for Cn1c(=O)c2cc(NC(=O)CCc3ccccc3)ccc2n1Cc1cccc(C(F)(F)F)c1 ?
CHRM1 agonist: inactive; M1 PAM: inactive; CHO-K1 Ca ag: inactive; M1 PAM parental: inactive; CHRM1 antagonist: inactive; CHO-K1 Ca antag: inactive

How did Cc1ccc(S(=O)(=O)NNc2nc3ccccc3nc2C(F)(F)F)cc1 do in these assays?
CHRM1 agonist: 49.9; M1 PAM: inactive; CHO-K1 Ca ag: inactive; M1 PAM parental: inactive; CHRM1 antagonist: inactive; CHO-K1 Ca antag: inactive

Results for COc1ccc(CC(=O)N(Cc2ccccc2)c2ccccc2)cc1S(=O)(=O)N1CCOCC1 ?
CHRM1 agonist: inactive; M1 PAM: inactive; CHO-K1 Ca ag: inactive; M1 PAM parental: inactive; CHRM1 antagonist: 26; CHO-K1 Ca antag: inactive

Results for Cc1ccc(S(=O)(=O)c2nnn3c2nc(N2CCN(c4ccccn4)CC2)c2ccccc23)cc1C ?
CHRM1 agonist: inactive; M1 PAM: inactive; CHO-K1 Ca ag: inactive; M1 PAM parental: inactive; CHRM1 antagonist: inactive; CHO-K1 Ca antag: inactive

How did COc1ccc(-c2ccc(CN3C(C)C(=O)N(Cc4cn(CC5CCCCC5)nn4)CCS3(=O)=O)cc2)cc1 (stereo unspecified) do in these assays?
CHRM1 agonist: inactive; M1 PAM: inactive; CHO-K1 Ca ag: inactive; M1 PAM parental: inactive; CHRM1 antagonist: inactive; CHO-K1 Ca antag: 25.5
